Screening data deposited in PubChem by National Center for Advancing Translational Sciences (NCATS).
FH mod: Identification of activators of human fumarate hydratase by quantitative high-throughput screening | Fumarate hydratase, mitochondrial (Homo sapiens), P07954 | FH coupled MDH/diaphorase resazurin fluorescence, 15 min | Potency, µM (top dose mostly 79.9 µM), hits mostly inhibitors | hit rate 0.22% among 54,000 | AID 1347055, 2019; note: the screen sought activators but most active calls are inhibition curves; nearly all actives have a fitted effect of over 45% in size
GALC G270D up: galactocerebrosidase G270D activity enhancement, cell-based; hit rate 0.1% among 45,000; AID 1159614; 145M-Twi-hGALC-G270D cells (Twitcher mouse brain line with human GALC G270D), HMU-beta-Gal fluorescence, 48 h; Potency, µM (titrated, usually from 57.5 µM), hits mostly activators; P54803; note: nearly all actives have a fitted effect of over 65% in size
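Live 145M-Twi cells (Twitcher mouse brain-derived, GALC-null) stably expressing human GALC-G270D, with a wild-type GALC line, were compound-treated. Residual GALC activity was then read as fluorescence from 0.1 mM final HMU-β-gal at pH 5.2; higher signal means activation.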
TSG101-PTAP inh: TSG101-PTAP interaction inhibition, HIV-1 budding; Potency, µM (series often up to 115 µM), usual class: inhibitors; Fluorescence polarization, FITC-PTAP peptide/Tsg101, 20 min; 44,000 tested, under 10 active; AID 1347069; Q99816
Target sequence (Q99816 whole entry, looked up): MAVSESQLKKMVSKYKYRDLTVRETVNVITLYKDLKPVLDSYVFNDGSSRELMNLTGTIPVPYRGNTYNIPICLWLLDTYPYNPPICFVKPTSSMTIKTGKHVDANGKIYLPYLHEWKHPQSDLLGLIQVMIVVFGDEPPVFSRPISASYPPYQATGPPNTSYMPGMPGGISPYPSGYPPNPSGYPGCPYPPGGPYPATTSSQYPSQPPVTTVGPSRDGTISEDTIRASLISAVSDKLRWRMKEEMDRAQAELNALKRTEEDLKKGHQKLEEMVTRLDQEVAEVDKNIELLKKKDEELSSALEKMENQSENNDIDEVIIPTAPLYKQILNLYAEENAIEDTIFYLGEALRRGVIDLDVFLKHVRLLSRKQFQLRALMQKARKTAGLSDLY
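The Tsg101 binding domain, at 10 uM final, is mixed with compound and a FITC peptide bearing the PTAP motif (50 nM final). After 20 min at r.t., polarization is measured; actives defined by CRC class, efficacy cut-off 60% inhibition.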
B2AR arrestin ag: agonists recruiting beta-arrestin to human beta2-adrenergic receptor; HTLA Tango cells, beta-arrestin recruitment, luciferase luminescence, 18 h; 44,000 tested, under 10 active; Potency, µM (doses to about 46.1 µM), usual class: activators; P07550; AID 1347077
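Luminescence read-out: arrestin recruitment to recombinant beta2-AR releases tTA, inducing luciferase. Cells exposed 18 hr at 37 degrees C to up to 46 microM compound; %Activity from corrected signal, concentration-response curves classified by r2, magnitude and efficacy.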
GALK inh: GALK (human) enzyme inhibition; recombinant GALK, Kinase-Glo ATP luminescence, 1 h; Potency, µM (series often up to 57.5 µM), hits mostly inhibitors; 44,000 tested, under 10 active; AID 1347072
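5 nM GALK; 35 uM ATP; 100 uM D-galactose; 20 mM HEPES pH 8.0, 5 mM MgCl2, 60 mM NaCl, 1 mM DTT, 0.01% BSA; 1 h RT; Kinase-Glo Plus luminescence.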
GPR32 ag: activates human resolvin D1 receptor GPR32. O75388. CHO-K1 GPR32 beta-arrestin PathHunter luminescence, 90 min; zero percent set by DMSO-only wells. activation, % at 76.9 µM. hit rate 2.5% among 48,000. AID 1346428;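 active = activation of at least 60% and not above a set upper limit, about 1 call in 100 departs from these limits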
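Readings come from a cell-based beta-arrestin complementation format: CHO-K1 GPR32 stable cells (2,500/well) treated 90 min with compounds, then beta-Gal substrate added for 1 h before chemiluminescence imaging.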
A number is an active result; - = inactive; ? = inconclusive; . = no result given; ! = not confirmed by another sample. In the library only some 2.6% were active in any assay of this set; here they are far more common. Unless noted, calls come from the whole dose curve; as a rule, active = well fitted curve in the direction sought with a large enough effect; inconclusive = small, poorly fitted or top-dose-only effect, or another doubt; inactive = no such curve, though single readings can be large; an effect the other way counts as inactive or inconclusive.

SMILES | FH mod | GALC G270D up | TSG101-PTAP inh | B2AR arrestin ag | GALK inh | GPR32 ag
C[N+](C)(C)CCOP(=O)(O)OP(=O)([O-])OC[C@H]1O[C@@H](n2ccc(N)nc2=O)[C@H](O)C1O (some centres undefined) | - | . | . | . | . | .
C=Cc1ccc(Cn2c(C)c(CNCCc3ccc(OCC)cc3)c(C(=O)O)c2C)cc1 | - | - | - | - | - | 67.5
O=S(=O)(NCc1ccc(Cl)cc1)c1ccc2[nH]c3c(c2c1)CCCC3 | ? | - | - | - | - | 77
O=S(=O)(NCc1ccc(F)cc1)c1ccc2[nH]c3c(c2c1)CCCC3 | ? | - | - | - | - | 118
Oc1cc(O)cc(/C=C/c2ccc(O)c(O)c2)c1 | 3.5µM! | . | . | . | . | -
COC1CC(OC2CCC3(C)C(=CCC4C3CCC3(C)C(C(C)O)CCC43O)C2)OC(C)C1OC1OC(C)C(OC2OC(COC3OC(COC4OC(CO)C(O)C(O)C4O)C(O)C(O)C3O)C(O)C(O)C2O)C(OC)C1O (centres undefined) | - | . | . | . | . | .
CC1CCN(S(=O)(=O)c2nnc(NC(=O)c3cccc(Br)c3)s2)CC1 | - | - | - | - | - | 73
Cc1cccc(NC(=O)CSc2nc(C)c(Cc3ccccc3)c(=O)[nH]2)c1 | - | - | - | - | - | 68
CCC1C(=O)N(C)c2cnc(Nc3ccc(C(=O)NC4CCC(N5CCN(CC6CC6)CC5)CC4)cc3OC)nc2N1C(C)C (centres undefined) | - | . | . | . | . | .
O=C(COc1ccc(Cl)cc1)NCCc1csc(-c2ccc(F)cc2)n1 | - | - | - | - | - | 109.4
O=C(COc1ccc(Cl)cc1)NCCc1csc(-c2ccc(C(F)(F)F)cc2)n1 | - | - | - | - | - | -
CCc1c(C)sc2c1CCN(Cc1ccccc1F)C2c1ccccc1 (centres undefined) | - | - | - | - | - | -
Cc1ccc(C(=O)Nc2cccc(O)c2)cc1S(=O)(=O)N1CCCCCC1 | - | - | - | - | - | 82
C/C=C/C(O)C1OC(=O)CC1Nc1ccc(C(=O)O)cc1 (centres undefined) | - | . | . | . | . | .
Cc1ccc(CNC(=O)c2sc3nc(-c4ccc(F)cc4)ccc3c2N)cc1 | - | - | - | - | - | 95.6
Nc1nc(Nc2ccc3c(c2)CCC(N2CCCC2)CC3)nn1-c1cc2c(nn1)-c1ccccc1CCC2 (centres undefined) | - | . | . | . | . | .
O=C(O)[C@H]1CCCC[C@H]1C(=O)N1CCc2ccccc2[C@H]1CN1C(=O)c2ccccc2C1=O | - | . | . | . | . | .
COc1cccc(CNCCSc2nnnn2C)c1OCc1ccc(F)cc1 | - | - | - | - | ? | 81
CCC(C)C(C(=O)O)N1Cc2c(OCC=C(C)C)c(C)c(OC)c(C(=O)O)c2C1=O (centres undefined) | - | . | . | . | . | .
CC1(C)C[C@@H]2[C@H](C1)[C@@]1(C)C[C@]13C(O)OC[C@]3(O)[C@H]2O (some centres undefined) | - | . | . | . | . | .
CC(C)NC[C@H](O)COc1ccc(CCOCC2CC2)cc1 | - | . | . | . | . | .
COCCNc1nc(NCc2ccccc2OC)c2cnn(C)c2n1 | - | - | - | - | - | -
COCCCNc1nc(NCc2ccccc2OC)c2cnn(C)c2n1 | - | - | - | - | - | 75.1
COc1ccc(CCO[C@@H]2O[C@H](CO[C@@H]3OC[C@H](O)[C@H](O)[C@H]3O)[C@@H](O)[C@H](O)[C@H]2O)cc1 | - | . | . | . | . | .
CCc1c(C)sc2c1CCN(Cc1cccc(OC)c1)C2c1ccccc1 (centres undefined) | - | - | - | - | - | 61.4
CSc1ccc(Cn2nnc(C(=O)Nc3ccc(C)cc3Cl)c2N)cc1 | - | - | - | - | - | 99
